The list is not random: actives were taken first. Their share in the collection is about 0.58%.
FadD28 binding: blocks FadD28 binding to the bisubstrate probe; fluorescence polarization; inhibition, % at 12.5 µM; 0.22% of 360,000 active; in the data active = inhibition above about 8.5%, passing the limit was not always enough
Mtb BioA inh: inhibitors of Mycobacterium tuberculosis BioA enzyme. purified M. tuberculosis BioA enzyme, plate reader. inhibition, % at 9.99 µM. 0.096% of 360,000 active; in the data active = inhibition above about 40%
BH1578 lux ind: induces V. cholerae light production without autoinducers. V. cholerae BH1578 lux reporter, luminescence, 6 h. 0.16% of 350,000 active. activation, % at 18.7 µM; in the data active = activation mostly above about 9.7%, no sharp cut-off
TcdB inh: TcdB glycohydrolase inhibition; inhibition, % at 9.99 µM; TcdB glycohydrolase enzymatic assay, plate reader; 0.24% of 350,000 active; P18177; in the data active = inhibition above about 10%
Target sequence (P18177 whole entry, looked up): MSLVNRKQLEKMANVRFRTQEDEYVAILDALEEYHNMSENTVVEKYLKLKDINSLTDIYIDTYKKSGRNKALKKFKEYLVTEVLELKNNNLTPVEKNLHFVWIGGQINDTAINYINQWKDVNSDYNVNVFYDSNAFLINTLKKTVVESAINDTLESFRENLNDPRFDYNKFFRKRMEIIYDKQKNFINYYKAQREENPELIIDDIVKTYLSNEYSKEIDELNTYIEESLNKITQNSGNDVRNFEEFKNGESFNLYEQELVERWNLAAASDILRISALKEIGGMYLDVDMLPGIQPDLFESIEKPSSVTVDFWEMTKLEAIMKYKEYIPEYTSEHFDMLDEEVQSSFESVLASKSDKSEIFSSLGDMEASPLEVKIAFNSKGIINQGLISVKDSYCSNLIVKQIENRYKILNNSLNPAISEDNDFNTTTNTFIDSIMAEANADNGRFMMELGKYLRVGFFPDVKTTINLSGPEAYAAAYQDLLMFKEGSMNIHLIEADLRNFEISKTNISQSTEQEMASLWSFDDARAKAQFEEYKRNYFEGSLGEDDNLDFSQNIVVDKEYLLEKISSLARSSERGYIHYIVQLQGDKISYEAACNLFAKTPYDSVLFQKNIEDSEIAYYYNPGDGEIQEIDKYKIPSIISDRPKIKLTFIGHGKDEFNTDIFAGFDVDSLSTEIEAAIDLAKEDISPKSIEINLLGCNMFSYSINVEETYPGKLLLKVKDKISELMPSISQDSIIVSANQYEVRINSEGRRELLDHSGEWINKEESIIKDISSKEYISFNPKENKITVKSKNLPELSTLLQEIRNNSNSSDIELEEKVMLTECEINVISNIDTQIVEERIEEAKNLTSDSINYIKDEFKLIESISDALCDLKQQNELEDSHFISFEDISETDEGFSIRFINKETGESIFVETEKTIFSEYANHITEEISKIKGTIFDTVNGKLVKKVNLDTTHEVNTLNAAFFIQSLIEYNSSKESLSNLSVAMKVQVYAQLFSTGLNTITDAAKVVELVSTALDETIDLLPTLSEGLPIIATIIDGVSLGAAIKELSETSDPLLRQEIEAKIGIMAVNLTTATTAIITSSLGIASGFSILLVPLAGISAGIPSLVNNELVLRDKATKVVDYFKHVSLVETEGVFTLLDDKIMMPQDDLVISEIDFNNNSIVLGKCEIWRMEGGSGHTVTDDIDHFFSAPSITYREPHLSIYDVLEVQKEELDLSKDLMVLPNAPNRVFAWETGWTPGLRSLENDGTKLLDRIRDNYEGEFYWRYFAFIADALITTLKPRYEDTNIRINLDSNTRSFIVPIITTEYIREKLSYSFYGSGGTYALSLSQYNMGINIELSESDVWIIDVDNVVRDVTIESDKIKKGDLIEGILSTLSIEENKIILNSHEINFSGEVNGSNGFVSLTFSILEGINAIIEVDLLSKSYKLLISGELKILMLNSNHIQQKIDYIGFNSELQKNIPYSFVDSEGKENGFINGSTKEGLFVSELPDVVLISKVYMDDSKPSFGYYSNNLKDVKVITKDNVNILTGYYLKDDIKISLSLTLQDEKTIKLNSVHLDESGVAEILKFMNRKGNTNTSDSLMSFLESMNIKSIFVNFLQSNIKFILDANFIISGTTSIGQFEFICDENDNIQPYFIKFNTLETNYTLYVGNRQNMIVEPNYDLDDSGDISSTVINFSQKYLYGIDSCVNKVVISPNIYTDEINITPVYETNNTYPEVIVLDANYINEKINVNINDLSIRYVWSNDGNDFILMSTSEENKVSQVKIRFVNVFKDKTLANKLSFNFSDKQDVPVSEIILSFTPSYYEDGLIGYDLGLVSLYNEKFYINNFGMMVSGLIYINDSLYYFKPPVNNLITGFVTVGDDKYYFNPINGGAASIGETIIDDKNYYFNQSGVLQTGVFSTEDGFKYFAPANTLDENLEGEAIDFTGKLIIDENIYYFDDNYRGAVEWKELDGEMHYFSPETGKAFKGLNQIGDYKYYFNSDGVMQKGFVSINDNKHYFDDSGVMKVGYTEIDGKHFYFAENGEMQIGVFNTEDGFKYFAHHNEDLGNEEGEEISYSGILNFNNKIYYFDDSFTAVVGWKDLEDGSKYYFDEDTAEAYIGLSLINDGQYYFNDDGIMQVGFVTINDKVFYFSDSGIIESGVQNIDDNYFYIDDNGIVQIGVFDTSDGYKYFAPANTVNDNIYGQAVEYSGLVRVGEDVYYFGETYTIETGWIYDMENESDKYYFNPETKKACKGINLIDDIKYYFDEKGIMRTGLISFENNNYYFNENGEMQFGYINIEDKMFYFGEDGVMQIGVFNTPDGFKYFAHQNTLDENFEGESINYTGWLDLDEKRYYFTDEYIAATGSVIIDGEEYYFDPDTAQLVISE
Yp Topo-I inh: Y. pestis Topo-I inhibition via cleavage products | Y. pestis Topo-I cleavage product accumulation, plate reader | activity, % at 10 µM | 0.064% of 360,000 active; in the data active = activity above about 50%, passing the limit was not always enough
Numbers stand for hits; n = inactive; x = no result shown; + = active, no number; ! = repeats disagree.

SMILES | FadD28 binding | Mtb BioA inh | BH1578 lux ind | TcdB inh | Yp Topo-I inh
O=S(=O)(Nc1nc2c(s1)CCCC2)c1ccc2ccccc2c1 | n | n | 17 | x | n
COCC(=O)N1CC[C@@H]2[C@H]1c1cc(-c3ccccc3)ccc1N(C)[C@@H]2CO | x | x | x | n | x
OCCNc1nc(Nc2cccc(O)c2)nc2ccccc12 | n | x | n | n | n
CN1CCN(C(=O)CCN2C(=O)c3ccccc3C2=O)CC1 | n | x | n | n | n
CCc1c(O)nc(SCC(=O)Nc2nc3ccccc3s2)n(-c2ccc(C)cc2)c1=O | n | n | n | n | n
COc1ccc(-c2cn[nH]c2-c2ccc(O)cc2O)cc1 | n | n | n | 15.1 | n
COc1cccc(S(=O)(=O)N(C)C[C@@H]2Oc3cc(C4=CCCC4)ccc3S(=O)(=O)N([C@@H](C)CO)C[C@H]2C)c1 | x | n | x | n | x
Cc1cc2c(c(=O)n1Cc1cccnc1)C(c1ccccc1)C(C#N)=C(N)O2 (stereo not given) | n | 47.6 | n | x | n
O=C(O)C1Nc2c(O)cc(Cl)c([N+](=O)[O-])c2C2C=CCC12 (stereo not given) | 59 | x | n | n | n
O=C(O)CCCN1C(=O)/C(=C/C=C/c2ccco2)SC1=S | 19 | x | n | n | n
CO[C@H]1CN(C)C(=O)c2cc(NC(=O)Nc3ccccc3)ccc2OC[C@@H](C)N(CC2CC2)C[C@H]1C | x | n | x | n | x
CN(C)C(=O)C[C@H]1C[C@H]2c3cc(NC(=O)NC4CCCCC4)ccc3O[C@H]2[C@@H](CO)O1 | x | n | x | n | x
CC(=O)N(C)C[C@H]1Oc2cc(-c3cccnc3)ccc2S(=O)(=O)N([C@@H](C)CO)C[C@@H]1C | x | n | x | n | x
COc1ccc(-c2nc(N)ncc2-c2ccccc2OC)c(O)c1 | n | n | n | 13 | n
CSC1=NSC2=NC(=O)/C(=C\c3coc4ccccc4c3=O)C(=N)N12 | n | x | n | n | n
CCC(=O)N1CC[C@@H]2[C@@H](CO)N(C)c3ccc(-c4ccccc4)cc3[C@@H]21 | x | n | x | 21 | x
COc1ccc(OC)c(N2C(=O)NC(=O)/C(=C/c3ccc([N+](=O)[O-])s3)C2=O)c1 | 20.7 | n | n | n | n
O=C1NN(c2ccc(Br)cc2)C(=O)/C1=C\c1ccc(O)cc1O | 16 | n | n | n | n
CC1C(=O)NN=C1c1ccc([N+](=O)[O-])cc1 (stereo not given) | n | x | n | 10 | n
Cc1ccc(C(=O)NCCSCc2ccc(Cl)cc2Cl)cc1[N+](=O)[O-] | 17 | x | n | n | n
COc1ccc(CCN(C)C(=O)c2cc(S(=O)(=O)N3CCCCC3)ccc2Cl)cc1OC | n | x | n | n | n
CC(C)OC(=O)C1C2C=CC3(CN(C(C)c4ccc(Br)cc4)C(=O)C13)O2 (stereo not given) | n | n | n | n | n
CC(=O)c1ccc(C(=O)N(C)C2CCCN(Cc3ccccc3F)C2)s1 (stereo not given) | n | 75 | n | n | n
Fc1ccccc1Nc1n[nH]c(=S)s1 | n | x | n | 10 | n
COCCCNc1c2c3c(cccc3[nH]c1=O)C(=O)c1ccccc1-2 | 58 | n | n | n | n
SMILES | FadD28 binding | Mtb BioA inh | BH1578 lux ind | TcdB inh | Yp Topo-I inh
CC(C)=C(NC(=O)c1ccccc1)C(=O)NC(Cc1ccccc1)C(=O)O (stereo not given) | n | n | 15 | n | n
O=C(COC(=O)CNS(=O)(=O)c1ccc2ccccc2c1)Nc1ccc2c(c1)OCO2 | n | x | n | n | n
CN1\C(=C/C=C/C=C/C=[N+](C)C)C(C)(C)c2ccccc21 | n | x | n | n | +
NC(=O)C1(Nc2ccc(-c3ccc(Br)cc3)cc2)CCCC1 | n | x | n | 11 | n
Clc1ccc(CSC(Cn2ccnc2)c2ccc(Cl)cc2Cl)cc1 (stereo not given) | n | n | n | n | 57
Cc1cccc(-n2c(=O)c3ccccc3n3c(=S)[nH]nc23)c1C | n | n | n | 12 | n
Cn1cccc1/C=C1\SC(=S)N(NC(=O)c2ccccc2O)C1=O | n | x | n | n | n
CC(C)(C)c1ccc(NC(=O)Nc2ccc(OCC(=O)N3CCOCC3)cc2)cc1 | 24.6 | x | n | n | n
O=c1[nH][nH]c(=O)c2c1[nH]c(=S)n2Cc1ccccc1 | n | n | n | 12 | n
COc1cc(/C=C2\SC(=S)N(NC(=O)c3cccc(O)c3)C2=O)ccc1O | 13 | n | n | n | n
Cc1ccn(CCC(=O)NC2CC(C)(C)Cc3c2cnn3-c2ccccc2C)n1 (stereo not given) | n | n | n | 10 | n
Cc1onc(-c2ccccc2)c1C(=O)c1ccccc1 | n | n | n | n | n
Fc1ccc(Oc2ccc3nnc(C(F)(F)F)n3n2)cc1 | n | n | n | n | n
CO[C@@H]1CN(C)C(=O)c2cc(NS(C)(=O)=O)ccc2OC[C@H](C)N(CCC(F)(F)F)C[C@@H]1C | x | n | x | n | x
O=C(c1ccccc1)c1cccn1CC(=O)N1CCCCCC1 | n | x | n | x | n
C[C@@H]1CN([C@H](C)CO)C(=O)Cc2cc(NS(=O)(=O)c3cccs3)ccc2O[C@H]1CN(C)Cc1ccncc1 | x | n | x | x | x
CC(C)NC(=O)CSc1nccc(-c2cccs2)n1 | n | x | n | n | n
CN1C(=O)NC(c2ccc(O)cc2)C2=C1CN(c1ccc(O)cc1)C2=O (stereo not given) | n | x | n | 18.6 | n
Cc1ccc(S(=O)(=O)N2CCCC2C(=O)Nc2ccc(O)cc2)cc1 (stereo not given) | n | n | n | 10 | n
COc1ccc2c3c(n(C)c2c1)[C@H](CO)N(C(C)=O)CC31CCN(C(=O)NC(C)C)CC1 | x | x | x | n | x
CCOC(=O)Cn1cc(/C=N/NC(=O)c2ccc(C#N)cc2F)c2ccccc21 | n | n | n | x | n
CC12CCC3C(=CCc4cc(O)ccc43)C1CC(=NO)C2O (stereo not given) | n | x | x | 13 | n
C[C@@H]1CN([C@@H](C)CO)C(=O)c2cc(NC(=O)C3CCCCC3)ccc2O[C@@H](C)CCCCO[C@@H]1CN(C)C(=O)Nc1cccc2ccccc12 | x | n | x | n | x
CC(=O)Nc1ccc(N(C(=O)c2ccco2)C(C(=O)NC2CCCC2)c2cccs2)cc1 (stereo not given) | n | x | n | 13 | n
Cn1c(SCC(=O)c2cc3ccccc3o2)nnc1-c1ccccc1 | n | n | n | 11 | n
SMILES | FadD28 binding | Mtb BioA inh | BH1578 lux ind | TcdB inh | Yp Topo-I inh
CCCCC/C=C/C1=CC(=O)C[C@H](c2ccc3c(c2)OCO3)C1 | n | n | n | n | 62.8
O=P(c1ccccc1)(c1ccccc1)c1nc(-c2ccc(Cl)cc2)oc1N1CCOCC1 | n | n | n | n | n
COC(=O)c1ccc(Cn2cc(C(F)(F)F)ccc2=O)cc1 | n | x | n | n | n
O=C(c1ccccc1)N1CC(=O)N2[C@H](CO)[C@H](c3ccc(C#Cc4ccccc4)cc3)[C@H]2C1 | x | x | x | n | x
O=S(=O)(c1ccccc1)N1C[C@H]2[C@@H](c3ccccc31)[C@H](CO)N2Cc1ccccc1 | x | n | x | n | x
COc1ccc(S(=O)(=O)Nc2ccc3c(c2)C(=O)N([C@H](C)CO)C[C@@H](C)[C@@H](CN(C)S(C)(=O)=O)OCCCC[C@@H](C)O3)cc1 | x | n | x | n | x
C[C@H]1CN([C@@H](C)CO)C(=O)c2cccc(NC(=O)c3cnccn3)c2O[C@@H]1CN(C)S(=O)(=O)c1ccc(Cl)cc1 | x | n | x | x | x
CCc1sc(N(C(=O)Cc2ccccc2)c2ccccc2F)nc1-c1ccc(C)cc1 | n | x | n | n | n
Cc1ccc(S(=O)(=O)Nc2ccc3c(c2)C(=O)N([C@H](C)CO)C[C@H](C)[C@H](CN(C)C(=O)c2ccncc2)OCCCC[C@H](C)O3)cc1 | x | n | x | x | x

Screening results from PubChem BioAssay.
